Source: PubChem BioAssay AID1159580 (chemical genetic matrix, 2015)
“And” between values parts separate entries of the source, which are not always exact repeats. Equal entries are not always repeated. About 2,000 (36%) of roughly 5,500 compounds were called active. About 18% were inconclusive and are not listed. Cut-off read from the data, not from the text of the source: active = normalized growth mostly below about 0.91 (no sharp cut-off); inconclusive = no clear call, values can overlap the other calls; inactive = mostly above about 0.92. Some of the results follow. The source holds several records for some structures; these can differ, active in one and inactive in another.

Experiment: chemical genetic growth profiling, strain panel (AID 1159580);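 note: tested at 20 µM; growth read once vehicle control cultures reached saturation at 30 °C; 1 = growth at the plate median or of vehicle wells; lower values mean less growth of the strain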
Settings: growth OD

With `CC[N+](C)(C)c1cccc(O)c1` the normalized growth (S. cerevisiae deletion strains, locus YJR075W, strain HOC1, stronger effect = lower value) was 0.985 (inactive) and 1.04 (inactive), the normalized growth (S. cerevisiae deletion strains, locus YKL009W, strain mrt4, stronger effect = lower value) was 1 (inactive) and the normalized growth (S. cerevisiae deletion strains, locus YKL068W, stronger effect = lower value) was 0.985 (inactive). The normalized growth (S. cerevisiae deletion strains, locus YKL085W, strain MDH1 (second series), stronger effect = lower value) was 1 (inactive), the normalized growth (S. cerevisiae deletion strains, locus YKL085W, strain MDH1, stronger effect = lower value) was 1 (inactive) and the normalized growth (S. cerevisiae deletion strains, locus YKL160W, strain elf1, stronger effect = lower value) was 1.06 (inactive). For the same compound, the normalized growth (S. cerevisiae deletion strains, locus YKL190W, strain CNB1, stronger effect = lower value) was 1.01 (inactive), the normalized growth (S. cerevisiae deletion strains, locus YKR001C, strain vps1, stronger effect = lower value) was 0.97 (inactive) and the normalized growth (S. cerevisiae deletion strains, locus YKR026C, strain gcn3, stronger effect = lower value) was 1 (inactive). For the same compound, the normalized growth (S. cerevisiae deletion strains, locus YKR091W, strain srl3, stronger effect = lower value) was 1.01 (inactive), the normalized growth (S. cerevisiae deletion strains, locus YLL001W, strain dnm1, stronger effect = lower value) was 1.06 (inactive) and the normalized growth (S. cerevisiae deletion strains, locus YLL026W, stronger effect = lower value) was 1 (inactive). The normalized growth (S. cerevisiae deletion strains, locus YLL041C, strain sdh2, stronger effect = lower value) was 1.01 (inactive), the normalized growth (S. cerevisiae deletion strains, locus YLR027C, strain aat2, stronger effect = lower value) was 1.02 (inactive) and the normalized growth (S. cerevisiae deletion strains, locus YLR039C, strain RIC1, stronger effect = lower value) was 0.993 (inactive). For the same compound, the normalized growth (S. cerevisiae deletion strains, locus YLR058C, strain SHM2, stronger effect = lower value) was 0.982 (inactive), the normalized growth (S. cerevisiae deletion strains, locus YLR102C, strain apc9, stronger effect = lower value) was 0.977 (inactive) and the normalized growth (S. cerevisiae deletion strains, locus YLR113W, strain HOG1, stronger effect = lower value) was 0.996 (inactive). For the same compound, the normalized growth (S. cerevisiae deletion strains, locus YLR221C, strain rsa3, stronger effect = lower value) was 1.03 (inactive), the normalized growth (S. cerevisiae deletion strains, locus YLR258W, strain gsy2, stronger effect = lower value) was 1.01 (inactive) and the normalized growth (S. cerevisiae deletion strains, locus YLR262C, strain YPT6 (second series), stronger effect = lower value) was 1.05 (inactive). For the same compound, the normalized growth (S. cerevisiae deletion strains, locus YLR262C, strain YPT6, stronger effect = lower value) was 1 (inactive), the normalized growth (S. cerevisiae deletion strains, locus YLR268W, strain sec22, stronger effect = lower value) was 0.917 (inactive) and the normalized growth (S. cerevisiae deletion strains, locus YLR320W, strain mms22, stronger effect = lower value) was 1.06 (inactive). The normalized growth (S. cerevisiae deletion strains, locus YLR330W, strain CHS5, stronger effect = lower value) was 0.992 (inactive), the normalized growth (S. cerevisiae deletion strains, locus YLR342W, strain FKS1 (second series), stronger effect = lower value) was 1.04 (inactive) and the normalized growth (S. cerevisiae deletion strains, locus YLR342W, strain FKS1, stronger effect = lower value) was 1.02 (inactive). The normalized growth (S. cerevisiae deletion strains, locus YLR357W, strain rsc2, stronger effect = lower value) was 1.01 (inactive), the normalized growth (S. cerevisiae deletion strains, locus YLR370C, strain arc18, stronger effect = lower value) was 1.01 (inactive) and the normalized growth (S. cerevisiae deletion strains, locus YLR371W, strain rom2, stronger effect = lower value) was 0.969 (inactive). For the same compound, the normalized growth (S. cerevisiae deletion strains, locus YLR384C, strain iki3, stronger effect = lower value) was 0.996 (inactive), the normalized growth (S. cerevisiae deletion strains, locus YLR418C, strain cdc73, stronger effect = lower value) was 0.954 (inactive) and the normalized growth (S. cerevisiae deletion strains, locus YML016C, strain PPZ1, stronger effect = lower value) was 0.992 (inactive). The normalized growth (S. cerevisiae deletion strains, locus YML032C, strain rad52, stronger effect = lower value) was 0.954 (inactive), the normalized growth (S. cerevisiae deletion strains, locus YML120C, strain ndi1, stronger effect = lower value) was 1.04 (inactive) and the normalized growth (S. cerevisiae deletion strains, locus YML124C, strain tub3, stronger effect = lower value) was 0.984 (inactive). For the same compound, the normalized growth (S. cerevisiae deletion strains, locus YMR058W, strain fet3, stronger effect = lower value) was 1.02 (inactive), the normalized growth (S. cerevisiae deletion strains, locus YMR078C, strain ctf18, stronger effect = lower value) was 0.96 (inactive) and the normalized growth (S. cerevisiae deletion strains, locus YMR125W, strain sto1, stronger effect = lower value) was 1.05 (inactive). For the same compound, the normalized growth (S. cerevisiae deletion strains, locus YMR129W, stronger effect = lower value) was 1.01 (inactive), the normalized growth (S. cerevisiae deletion strains, locus YMR205C, strain PFK2, stronger effect = lower value) was 1.04 (inactive) and the normalized growth (S. cerevisiae deletion strains, locus YMR223W, strain ubp8, stronger effect = lower value) was 0.996 (inactive). The normalized growth (S. cerevisiae deletion strains, locus YMR231W, strain pep5, stronger effect = lower value) was 1 (inactive), the normalized growth (S. cerevisiae deletion strains, locus YMR263W, strain SAP30, stronger effect = lower value) was 0.993 (inactive) and the normalized growth (S. cerevisiae deletion strains, locus YMR307W, strain GAS1, stronger effect = lower value) was 0.956 (inactive) and 1.04 (inactive). The normalized growth (S. cerevisiae deletion strains, locus YNL067W, strain RPL9B, stronger effect = lower value) was 0.975 (inactive), the normalized growth (S. cerevisiae deletion strains, locus YNL071W, strain lat1, stronger effect = lower value) was 1.02 (inactive) and the normalized growth (S. cerevisiae deletion strains, locus YNL128W, strain TEP1, stronger effect = lower value) was 0.991 (inactive). For the same compound, the normalized growth (S. cerevisiae deletion strains, locus YNL153C, strain GIM3, stronger effect = lower value) was 0.982 (inactive), the normalized growth (S. cerevisiae deletion strains, locus YNL175C, strain NOP13, stronger effect = lower value) was 0.999 (inactive) and the normalized growth (S. cerevisiae deletion strains, locus YNL183C, strain NPR1, stronger effect = lower value) was 0.95 (inactive). For the same compound, the normalized growth (S. cerevisiae deletion strains, locus YNL197C, strain WHI3, stronger effect = lower value) was 1 (inactive), the normalized growth (S. cerevisiae deletion strains, locus YNL209W, strain ssb2, stronger effect = lower value) was 1.01 (inactive) and the normalized growth (S. cerevisiae deletion strains, locus YNL224C, strain SQS1, stronger effect = lower value) was 1.02 (inactive). The normalized growth (S. cerevisiae deletion strains, locus YNL233W, strain BNI4, stronger effect = lower value) was 0.979 (inactive), the normalized growth (S. cerevisiae deletion strains, locus YNL248C, strain rpa49, stronger effect = lower value) was 1.07 (inactive) and the normalized growth (S. cerevisiae deletion strains, locus YNL250W, strain rad50, stronger effect = lower value) was 0.982 (inactive). For the same compound, the normalized growth (S. cerevisiae deletion strains, locus YNL271C, strain bni1, stronger effect = lower value) was 0.977 (inactive), the normalized growth (S. cerevisiae deletion strains, locus YNL298W, strain CLA4, stronger effect = lower value) was 0.979 (inactive) and the normalized growth (S. cerevisiae deletion strains, locus YNL307C, strain MCK1, stronger effect = lower value) was 0.973 (inactive). The normalized growth (S. cerevisiae deletion strains, locus YNL322C, strain KRE1 (second series), stronger effect = lower value) was 1.02 (inactive), the normalized growth (S. cerevisiae deletion strains, locus YNL322C, strain KRE1, stronger effect = lower value) was 0.993 (inactive) and the normalized growth (S. cerevisiae deletion strains, locus YNR049C, strain mso1, stronger effect = lower value) was 1.01 (inactive). For the same compound, the normalized growth (S. cerevisiae deletion strains, locus YNR052C, strain pop2, stronger effect = lower value) was 0.984 (inactive), the normalized growth (S. cerevisiae deletion strains, locus YOL006C, strain TOP1, stronger effect = lower value) was 0.948 (inactive) and the normalized growth (S. cerevisiae deletion strains, locus YOL012C, strain htz1) was 0.664 (inactive). The normalized growth (S. cerevisiae deletion strains, locus YOL147C, strain pex11, stronger effect = lower value) was 0.982 (inactive), the normalized growth (S. cerevisiae deletion strains, locus YOR001W, strain rrp6, stronger effect = lower value) was 0.951 (inactive) and the normalized growth (S. cerevisiae deletion strains, locus YOR061W, strain CKA2, stronger effect = lower value) was 0.989 (inactive). The normalized growth (S. cerevisiae deletion strains, locus YOR069W, strain VPS5, stronger effect = lower value) was 0.986 (inactive), the normalized growth (S. cerevisiae deletion strains, locus YOR070C, strain gyp1, stronger effect = lower value) was 1 (inactive) and the normalized growth (S. cerevisiae deletion strains, locus YOR080W, strain dia2, stronger effect = lower value) was 1 (inactive). For the same compound, the normalized growth (S. cerevisiae deletion strains, locus YOR083W, strain WHI5 (second series), stronger effect = lower value) was 0.991 (inactive), the normalized growth (S. cerevisiae deletion strains, locus YOR083W, strain WHI5, stronger effect = lower value) was 1.05 (inactive) and the normalized growth (S. cerevisiae deletion strains, locus YOR106W, strain vam3, stronger effect = lower value) was 1.05 (inactive). The normalized growth (S. cerevisiae deletion strains, locus YOR136W, strain idh2, stronger effect = lower value) was 0.986 (inactive), the normalized growth (S. cerevisiae deletion strains, locus YOR144C, strain elg1, stronger effect = lower value) was 0.979 (inactive) and the normalized growth (S. cerevisiae deletion strains, locus YOR184W, strain ser1, stronger effect = lower value) was 0.955 (inactive). The normalized growth (S. cerevisiae deletion strains, locus YOR231W, strain MKK1, stronger effect = lower value) was 0.997 (inactive), the normalized growth (S. cerevisiae deletion strains, locus YOR265W, strain rbl2, stronger effect = lower value) was 1.01 (inactive) and the normalized growth (S. cerevisiae deletion strains, locus YOR270C, strain vph1, stronger effect = lower value) was 1.07 (inactive). The normalized growth (S. cerevisiae deletion strains, locus YOR290C, strain snf2, stronger effect = lower value) was 1.04 (inactive), the normalized growth (S. cerevisiae deletion strains, locus YOR316C, strain cot1, stronger effect = lower value) was 0.975 (inactive) and the normalized growth (S. cerevisiae deletion strains, locus YPL051W, strain arl3, stronger effect = lower value) was 1.04 (inactive). The normalized growth (S. cerevisiae deletion strains, locus YPL055C, strain LGE1, stronger effect = lower value) was 1.01 (inactive) and 1.17 [resistant] (active), the normalized growth (S. cerevisiae deletion strains, locus YPL078C, strain atp4, stronger effect = lower value) was 1.06 (inactive) and the normalized growth (S. cerevisiae deletion strains, locus YPL106C, strain sse1, stronger effect = lower value) was 1.02 (inactive). For the same compound, the normalized growth (S. cerevisiae deletion strains, locus YPL240C, strain hsp82, stronger effect = lower value) was 1.01 (inactive), the normalized growth (S. cerevisiae deletion strains, locus YPL241C, strain CIN2, stronger effect = lower value) was 1 (inactive) and 1.01 (inactive) and the normalized growth (S. cerevisiae deletion strains, locus YPL256C, strain CLN2, stronger effect = lower value) was 0.981 (inactive). The normalized growth (S. cerevisiae deletion strains, locus YPR119W, strain clb2, stronger effect = lower value) was 0.992 (inactive), the normalized growth (S. cerevisiae deletion strains, locus YPR141C, strain kar3, stronger effect = lower value) was 0.96 (inactive) and the normalized growth (S. cerevisiae deletion strains, locus YPR163C, strain tif3, stronger effect = lower value) was 0.97 (inactive). For the same compound, the normalized growth (S. cerevisiae deletion strains, locus YPR167C, strain met16, stronger effect = lower value) was 0.979 (inactive), the normalized growth (S. cerevisiae deletion strains, strain wtn01, stronger effect = lower value) was 0.937 (inactive) and the normalized growth (S. cerevisiae strains, strain wild type, stronger effect = lower value) was 0.996 (inactive).
